# Assay results as given in PubChem BioAssay (EPA / NIEHS).
# Records with an inconclusive call do not appear. Active and inactive are the calls of the source. Rule for the calls: active = hit-call score of the fitted dose curve at least 0.9, where 1 is the maximum; inconclusive = response in the unintended direction; inactive = score below 0.9.
# Columns and labels:
# [1] = ACEA_AR_agonist_AUC_viability: ACEA Biosciences xCELLigence Real-Time Cell Analysis on Androgen Receptor Agonism for Viability (AID 2283775);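 for AC50: viability read 80 hours after compound addition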
# Summary of the method: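 22Rv1 cells; impedance growth kinetics; 8-pt 1:4 dilutions from 100 uM top final, ≤0.5% DMSO; n = 2; 80 h read; AUC viability, loss-of-signal vs DMSO.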
# [2] = ACEA_AR_antagonist_AUC_viability: ACEA Biosciences xCELLigence Real-Time Cell Analysis on Androgen Receptor Antagonism for Viability (AID 2283776);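 note: 22Rv1 human prostate cancer cells growing on impedance electrode plates; area under impedance growth curve at 80 h after dosing as viability; hits lower the growth signal relative to DMSO meaning cytotoxicity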
# Summary of the method: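 22Rv1 prostate cells, continuous dosing up to 100 uM final (0.5% DMSO max), duplicate plates. Growth measured by impedance; AUC at 80 h, loss of signal vs DMSO.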
compound,measurement,setting,value
CN(C)C(=S)SSC(=S)N(C)C,AC50,[1],20 µM (active)
same,AC50,[2],22.6 µM (active)
COP(N)(=O)SC (stereo not drawn),outcome,[1],inactive
same,outcome,[2],inactive
Cc1cc(Cl)ccc1OCC(=O)O,outcome,[1],inactive
same,outcome,[2],inactive
N#Cc1cc(Br)c(O)c(Br)c1,AC50,[1],59.6 µM (active)
same,AC50,[2],52.1 µM (active)
CC1=C(C(=O)Nc2ccccc2)SCCO1,outcome,[2],inactive
C=CCC1=C(C)[C@@H](OC(=O)[C@@H]2[C@@H](C=C(C)C)C2(C)C)CC1=O,AC50,[1],66.9 µM (active)
same,AC50,[2],61.3 µM (active)
CS/C(C)=N/OC(=O)N(C)SN(C)C(=O)O/N=C(\C)SC,AC50,[1],79.6 µM (active)
same,AC50,[2],77.9 µM (active)
Fc1ccc(Oc2ccnc3cc(Cl)cc(Cl)c23)cc1,AC50,[1],76.3 µM (active)
same,AC50,[2],60 µM (active)
CC1COC(Cn2cncn2)(c2ccc(Oc3ccc(Cl)cc3)cc2Cl)O1 (stereo not drawn),AC50,[1],44.8 µM (active)
same,AC50,[2],30.3 µM (active)
CCON=C(CC)C1=C(O)CC(c2c(C)cc(C)cc2C)CC1=O (stereo not drawn),outcome,[1],inactive
same,outcome,[2],inactive
Cc1c(F)c(F)c(COC(=O)C2C(/C=C(\Cl)C(F)(F)F)C2(C)C)c(F)c1F (stereo not drawn),outcome,[1],inactive
same,AC50,[2],30.6 µM (active)
CCNc1nc(Cl)nc(NCC)n1,outcome,[1],inactive
same,outcome,[2],inactive
COC(=O)c1ccccc1C(=O)OC,outcome,[2],inactive
C=CCC1=C(C)C(OC(=O)C2C(C=C(C)C)C2(C)C)CC1=O (stereo not drawn),AC50,[1],52.5 µM (active)
same,AC50,[2],52.5 µM (active)
CCOc1cc(Oc2ccc(C(F)(F)F)cc2Cl)ccc1[N+](=O)[O-],AC50,[1],22.8 µM (active)
same,AC50,[2],12.9 µM (active)
COc1cnc(OC)n2nc(NS(=O)(=O)c3c(OCC(F)F)cccc3C(F)(F)F)nc12,outcome,[1],inactive
same,outcome,[2],inactive
COC(=O)C(C)Oc1ccc(Oc2ccc(Cl)cc2Cl)cc1 (stereo not drawn),AC50,[1],50 µM (active)
same,AC50,[2],50 µM (active)
CC(C)C1(C)N=C(c2nc3ccccc3cc2C(=O)O)NC1=O (stereo not drawn),outcome,[2],inactive
COC(=O)C=C(C)OP(=O)(OC)OC,AC50,[1],29.8 µM (active)
same,AC50,[2],19 µM (active)
CC(Oc1ccc(Cl)cc1Cl)C(=O)O (stereo not drawn),outcome,[1],inactive
same,outcome,[2],inactive
CCc1nn(C)c(C(=O)NCc2ccc(C(C)(C)C)cc2)c1Cl,AC50,[1],25.3 µM (active)
same,AC50,[2],19.4 µM (active)
N#Cc1nn(-c2c(Cl)cc(C(F)(F)F)cc2Cl)c(N)c1S(=O)C(F)(F)F (stereo not drawn),AC50,[1],40.6 µM (active)
same,AC50,[2],31.2 µM (active)
O=C(Nc1ccccc1)Nc1ccnc(Cl)c1,AC50,[1],39.1 µM (active)
same,AC50,[2],30.8 µM (active)
Cc1ccc(-c2c(Cl)nc(C#N)n2S(=O)(=O)N(C)C)cc1,AC50,[1],19.2 µM (active)
same,AC50,[2],16.1 µM (active)
N#CC(CCc1ccc(Cl)cc1)(Cn1cncn1)c1ccccc1 (stereo not drawn),AC50,[1],50 µM (active)
same,AC50,[2],25.7 µM (active)
CNC(=O)ON=CC(C)(C)SC,outcome,[2],inactive
